Measurements from PubChem BioAssay (Tox21).
Records with an inconclusive call do not appear. Values without a mark were called inactive. The source made the active and inactive calls. The call rests on the fitted dose curve.

target: Muscarinic acetylcholine receptor M1 (Homo sapiens) (UniProt P11229); experiment: Cholinergic receptor muscarinic 1 (CHRM1) small molecule antagonists, cell-based qHTS assay (AID 1963588); details: CHRM1-CHO antagonist mode, calcium flux fluorescence; series mostly up to 61.5 µM; activity, negative = inhibition: at the top concentration; further: nearly all actives have a fitted effect of over 40% in size
Description: National Center for Advancing Translational Sciences [NCATS]
Division of Preclinical Innovation [DPI]
U.S. Environmental Protection Agency [EPA]
National Institutes of Environmental Health Sciences [NIEHS]
National Toxicology Program [NTP]
U.S. Food and Drug Administration [FDA]
The CHRM1 is a muscarinic receptor. This receptor plays a crucial role in learning and memory processes and has long been identified as a promising therapeutic target for the improvement of cognitive decline in Alzheimer's disease (AD). The CHRM1-CHO cell line stably expressing human muscarinic acetylcholine receptor M1 (CHRM1) can be used for screening agonists and antagonists of interactions between CHRM1 and its ligands. The CHRM1-CHO Calcium Flux Assay is a homogeneous fluorescence-based assay for detecting the intracellular calcium level using FDSS kinetic plate reader system.
Tox21 Assay Protocol Summary:
CHRM1-CHO cells were dispensed at 1000 cells/3uL/well in 1536-well black-clear bottom plates using a Multidrop Dispenser. After the assay plates were incubated at a 37 C/5% CO2 incubator for 18 h, 3 uL of Dye Loading Buffer was transferred to the assay plate by a Flying Reagent Dispenser. The assay plates were incubated at 37 C for 1h. For antagonist mode, 23 nL of compounds dissolved in DMSO, positive controls or DMSO only was transferred to the assay plate by a pin tool. After 5 min incubation at room temperature, 1.5 uL of acetylcholine at 50nM was added to each well. The fluorescence intensity in the plates was measured using FDSS 7000EX kinetic plate reader for 3 min at 1 sec intervals. Each test compound was measured at 15 concentrations in three independent runs.
On the % scale 0 is the no-effect control and ±100 the full control effect; potency means the concentration at half of the fitted maximal effect.

Sequence of Muscarinic acetylcholine receptor M1 (Homo sapiens) (P11229 whole entry, looked up): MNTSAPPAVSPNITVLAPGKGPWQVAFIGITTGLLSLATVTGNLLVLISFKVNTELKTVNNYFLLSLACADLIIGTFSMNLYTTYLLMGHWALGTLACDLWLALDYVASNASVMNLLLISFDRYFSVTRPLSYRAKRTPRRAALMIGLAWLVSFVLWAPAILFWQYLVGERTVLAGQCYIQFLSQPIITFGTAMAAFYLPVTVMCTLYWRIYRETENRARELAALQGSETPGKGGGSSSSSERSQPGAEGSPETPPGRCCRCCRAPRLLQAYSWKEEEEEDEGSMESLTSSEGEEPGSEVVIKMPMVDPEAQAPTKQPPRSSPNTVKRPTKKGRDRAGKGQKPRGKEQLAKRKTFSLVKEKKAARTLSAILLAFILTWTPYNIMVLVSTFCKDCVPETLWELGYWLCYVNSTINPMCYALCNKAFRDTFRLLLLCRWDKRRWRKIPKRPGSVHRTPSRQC

| Compound | activity, negative = inhibition | Potency |
| --- | --- | --- |
| O=S(=O)(O)c1ccc(Cl)cc1 | -5.36% |  |
| CC(C)(C)NCCNC(C)(C)C | 9.86% |  |
| COC(=O)c1ccc(I)cc1S(=O)(=O)NC(=O)Nc1nc(C)nc(OC)n1 | 2.96% |  |
| CNC(=O)N(c1ccccc1)c1ccccc1 | -2.71% |  |
| CC12CCCC=C1C(=O)OC2=O (stereo not given) | -7.11% |  |
| O=c1[nH]cnc2nc[nH]c12 | 7.12% [at 28.3 µM] |  |
| CCOC(=O)/C=C/C(=O)O | 0.175% |  |
| CCCCC/C=C/CC1CC(=O)OC1=O (stereo not given) | 8.63% |  |
| O=C1[C@H](CC[C@H](O)c2ccc(F)cc2)[C@@H](c2ccc(O)cc2)N1c1ccc(F)cc1 | 5.12% [at 28.3 µM] |  |
| CSc1cnc(C)cn1 | -9.35% [at 160 µM] |  |
| C[C@]12C=CC(=O)C=C1[C@@H](F)C[C@@H]1[C@@H]2[C@@H](O)C[C@@]2(C)[C@H]1CC[C@]2(O)C(=O)CO | 7.12% [at 28.3 µM] |  |
| ON=C1CCCC1 | -5.88% |  |
| CC1CCC(C(C)CS)CC1S (stereo not given) | -15.4% |  |
| CC1=C(C)C(=O)C(C(CCCCCC(=O)O)c2ccccc2)=C(C)C1=O (stereo not given) | 4.07% [at 28.3 µM] |  |
| COC[C@H](c1ccc(C(F)(F)F)cc1)N1CCN(C2(C)CCN(C(=O)c3c(C)ncnc3C)CC2)C[C@H]1C |  | 5.16 µM (active) |
| O=C(COCCOCCOCC(=O)Nc1c(I)cc(I)c(C(=O)O)c1I)Nc1c(I)cc(I)c(C(=O)O)c1I | -2.87% [at 28.3 µM] |  |
| Nc1cc([N+](=O)[O-])cc(Cl)c1O | -5.95% |  |
| CO[Si](CCC1CCC2OC2C1)(OC)OC (stereo not given) | 46.9% |  |
| Cc1cc(=O)oc2cc(O)cc(O)c12 | 2.25% |  |
| CCCCCCCCC(=O)Cl | -14% |  |

| Compound | activity, negative = inhibition | Potency |
| --- | --- | --- |
| CCOC(C)=O | 34.2% |  |
| CN(C)CCOCCN(C)CCO | -9.71% |  |
| COCCCN1CCC(NC(=O)c2cc(Cl)c(N)c3c2OCC3)CC1 | 1.07% [at 28.3 µM] |  |
| O=C(O)CCCc1ccccc1 | -12.8% [at 28.3 µM] |  |
| O=C(O)Cc1ccc2c(c1)C(=O)c1ccccc1CO2 | 9.34% [at 28.3 µM] |  |
| OCC(CBr)(CBr)CBr | 3.34% |  |
| CCCCC(CC)COC(=O)CCCCCCCCC(=O)OCC(CC)CCCC (stereo not given) | 0.444% |  |
| Nc1cc(C(=O)O)c(O)c(S(=O)(=O)O)c1 | 14.4% |  |
| N=C(N)c1ccc(OCCCOc2ccc(C(=N)N)cc2)cc1 | -10.2% [at 28.3 µM] |  |
| O=C(Nc1ccc(Cl)c(Cl)c1)C1CC1 | -13.1% [at 28.3 µM] |  |
| COc1ccccc1N1CCN(CCCNc2cc(=O)n(C)c(=O)n2C)CC1 |  | 10.3 µM (active) |
| Nc1ccc(S(=O)(=O)NCc2ccccc2)cc1 | -7.29% [at 28.3 µM] |  |
| CC(=O)Oc1ccc(C2(c3ccc(OC(C)=O)cc3)C(=O)Nc3ccccc32)cc1 | 4.79% [at 28.3 µM] |  |
| O=C1c2ccccc2C(=O)N1CO | -16.8% |  |
| CCOc1cccc(N)c1 | 2.16% |  |
| Nc1cccc(S(=O)(=O)c2cccc(N)c2)c1 | 5.73% |  |
| COCCCCCCCCOCCC[Si](C)(O[Si](C)(C)C)O[Si](C)(C)C | -4.32% |  |
| NCc1ccco1 | 32.9% |  |
| COc1cc(C(=O)OC(COCCC(C)C)CN2CCOCC2)cc(OC)c1OC (stereo not given) | 12.4% [at 28.3 µM] |  |
| COc1cc(-c2nc(NC(=O)c3cc4cc(C)cc(C)c4n3CC(=O)O)sc2CCC2CCCCC2)c(OC)cc1Cl | 5.01% |  |
